ADAM17 inh = inhibitors of human ADAM17 | P78536 | recombinant ADAM17, EDANS/DABCYL FRET peptide cleavage | inhibition, % at 6.95 µM | actives 0.83% (n = 370,000);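 active means inhibition above the mean of compounds lying between control limits plus 3 SD, set per campaign, cut at about 8.5% in these data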;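 further: 0% = DMSO-only wells as the low control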
FAS-TE inh = inhibitors of human fatty acid synthase thioesterase domain. actives 0.67% (n = 360,000). P49327. inhibition, % at 15 µM. recombinant FAS-TE, OMFH fluorogenic substrate, fluorescence endpoint. AID 602261;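 active means compounds whose normalised, plate-corrected inhibition of enzyme fluorescence in the single-dose primary screen is 50% or more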;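 further: 0% = DMSO with enzyme and 100% = substrate without enzyme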
ADAM10 inh = inhibitors of human ADAM10 | O14672 | inhibition, % at 7 µM | recombinant ADAM10, EDANS/DABCYL FRET peptide cleavage, 3 h | actives 0.62% (n = 370,000);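 active means inhibition above a per-campaign cutoff equal to the mean of compounds falling between control-based bounds plus 3 SD, cut at about 20% in these data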;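 further: 0% = DMSO wells while the 100% control is not disclosed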
proKLK7 act = activators of human kallikrein-7 zymogen; activation, % at 7 µM; purified proKLK7, EDANS-DABCYL substrate fluorescence; 100% is mature enzyme control, 0% vehicle; actives 0.9% (n = 370,000); P49862;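 active means activation above the mean of all tested compounds plus 3 SD, computed per campaign excluding outliers beyond control limits, cut at about 13% in these data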
NR3A LBD binder = modulates the human NR3A ligand-binding domain. NR3A LBD differential scanning fluorimetry, Tm shift; 0% = protein alone, 100% = glycine-bound protein. Tm shift relative to glycine control, % at 25 µM. actives 2.5% (n = 340,000);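 active means melting temperature shift of at least 10% of the positive control shift, at one fixed dose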
ADAM10 confirm = confirmation of inhibitors of human ADAM10; shares compounds with ADAM10 inh; ADAM10 QFRET peptide cleavage, EDANS fluorescence; inhibition, % at 6.95 µM; actives 1% (n = 2,100);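 active means inhibition above about 20% chosen separately for each screening run, limit read from the data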;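 further: 0% = DMSO wells and 100% = marimastat wells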
ADAM17 counter = counter-screen for ADAM10 exosite inhibitors: inhibitors of human ADAM17; shares compounds with ADAM10 inh; AID 743214; ADAM17 QFRET peptide cleavage, EDANS fluorescence; actives 0.5% (n = 2,100); inhibition, % at 6.95 µM;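 active means mean triplicate inhibition above the solvent-only control wells' mean plus 3 SD, cut at about 12% in these data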;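 further: 0% = DMSO wells and 100% = marimastat wells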
Numbers without * were called inactive. Shown are actives, neighbours in structure and some others; about 4.6% of the full set was active somewhere.

Screening CC1Cc2ccccc2N1C(=O)COC(=O)c1ccc(O)cc1 (stereo not given) returned ADAM17 inh -3, FAS-TE inh -3, ADAM10 inh 0, proKLK7 act 0 and NR3A LBD binder 0.
O=C(CSc1nnc(CNC(=O)c2ccc(F)cc2)o1)NCc1ccc(F)cc1 was read as ADAM17 inh -1, FAS-TE inh -3, ADAM10 inh -3, proKLK7 act 0 and NR3A LBD binder -4.
For Cc1nn(-c2ccccc2)c(C)c1/C=N/NC(=O)c1cc(-c2cccc3ccccc23)n[nH]1 the results were ADAM17 inh 8, FAS-TE inh 37, ADAM10 inh 24*, proKLK7 act -1, NR3A LBD binder 1, ADAM10 confirm 6 and ADAM17 counter 2.
For Cc1ccc(NS(=O)(=O)c2ccc(NC(=O)C(C)Sc3ccc(Cl)cc3)cc2)c(C)c1 (stereo not given) the results were ADAM17 inh 8, FAS-TE inh 36, ADAM10 inh 27*, proKLK7 act 0, NR3A LBD binder 13*, ADAM10 confirm 9 and ADAM17 counter 4.
`Cc1cc(OCc2cc(C(=O)N(C)Cc3nonc3C)no2)cc(C)c1Cl` gave ADAM17 inh 5, FAS-TE inh 29, ADAM10 inh 28*, proKLK7 act 0, NR3A LBD binder -5, ADAM10 confirm 7 and ADAM17 counter 2.
Screening Clc1ccc(CSc2nnc(CNc3cccc(Cl)c3)o2)cc1 returned ADAM17 inh 5, FAS-TE inh 41, ADAM10 inh 20*, proKLK7 act 0, NR3A LBD binder 2, ADAM10 confirm 6 and ADAM17 counter 2.
For O=C(COc1cccc(NC(=O)c2ccccc2)c1)c1ccccc1 the results were ADAM17 inh 1, FAS-TE inh 13, ADAM10 inh 11, proKLK7 act 0 and NR3A LBD binder -36.
Screening COc1cccc(NCc2cc(=O)oc3cc(C)c(O)cc23)c1 returned ADAM17 inh 0, FAS-TE inh 5, ADAM10 inh 1, proKLK7 act 0 and NR3A LBD binder -13.
`COc1ccc(NC(=O)CSc2nnc(Cc3cccs3)n2C)cc1` gave ADAM17 inh 1, FAS-TE inh -5, ADAM10 inh -4, proKLK7 act 0 and NR3A LBD binder 1.
For CCOc1ccc(CCN2C(=S)N([C@@H](Cc3ccc(O)cc3)CN3CCC[C@@H]3CN3C(=S)NC[C@@H]3CC(C)C)C[C@@H]2Cc2ccccc2)cc1 the results were ADAM17 inh 4, FAS-TE inh -109, ADAM10 inh 21*, proKLK7 act 0, ADAM10 confirm 12 and ADAM17 counter 5.
`COC(=O)[C@]12C[C@H](CC(=O)NCc3cccc(C(F)(F)F)c3)C(=O)N(Cc3ccccc3)C1=C[C@H](COCc1ccccc1)O[C@@H]2C` gave ADAM17 inh 4, ADAM10 inh 11 and proKLK7 act 0.
For COc1cc(C)ccc1C(=O)N1CCC(Oc2cccnc2)CC1 the results were ADAM17 inh -5, ADAM10 inh -2 and proKLK7 act 0.
Screening CCOc1ccc(OCCC(=O)OCC(=O)Nc2cc(S(=O)(=O)N3CCOCC3)ccc2C)cc1 returned ADAM17 inh -3, FAS-TE inh -5, ADAM10 inh 68*, proKLK7 act 0, NR3A LBD binder -1, ADAM10 confirm 0 and ADAM17 counter 0.
COc1ccc(-c2cc(NC(=O)Cc3c[nH]c4ccccc34)ccc2Nc2cccnc2)c(OC)c1 was read as ADAM17 inh 3, ADAM10 inh 10 and proKLK7 act -1.
Screening CCOC(=O)[C@@]12CCCC3=C1N(CCC3)C(=O)[C@H]2CC(=O)NCC1CCCCC1 returned ADAM17 inh -4, ADAM10 inh -9 and proKLK7 act 0.
Screening CCOc1ccc(NC(=S)Nc2cc(-c3ccccc3)[nH]n2)cc1 returned ADAM17 inh 4, FAS-TE inh 12, ADAM10 inh 23*, proKLK7 act 1, NR3A LBD binder 14*, ADAM10 confirm 6 and ADAM17 counter 1.
Screening CC(=O)c1ccccc1-c1csc2ncnc(Sc3nnnn3C)c12 returned ADAM17 inh -6, FAS-TE inh -9, ADAM10 inh 76*, proKLK7 act 0, NR3A LBD binder 0, ADAM10 confirm 1 and ADAM17 counter 0.
`CC/C=C\[C@H](O)[C@H](O)C1=C(C)C(=O)[C@]2(O1)C(=O)N[C@@](OC)(C(=O)c1ccccc1)C2O` (stereo not given in full) gave ADAM17 inh -7, FAS-TE inh -5, ADAM10 inh 63*, proKLK7 act 0, NR3A LBD binder -2, ADAM10 confirm 7 and ADAM17 counter 3.
For CC(C)c1ccc(Oc2cccc3c2S(=O)(=O)N([C@H](C)c2ccccc2)C[C@@H](COCc2ccccc2)O3)cc1 the results were ADAM17 inh -2, ADAM10 inh -6 and proKLK7 act 0.
`O=C(Nc1ccncc1)C1c2ccccc2Oc2ccccc21` gave ADAM17 inh 3, FAS-TE inh -8, ADAM10 inh 6, proKLK7 act 1 and NR3A LBD binder 0.
`COC(=O)C1=C(C)N(Cc2ccccc2C(F)(F)F)C(=NCc2ccc3c(c2)OCO3)NC1c1ccccc1` (stereo not given) gave ADAM17 inh -3, ADAM10 inh -7 and proKLK7 act 0.
COC(=O)[C@]12C[C@H](CC(=O)N3CCC(c4ccccc4)CC3)C(=O)N(Cc3ccccc3)C1=C[C@H](COCc1ccccc1)O[C@@H]2C was read as ADAM17 inh 8, ADAM10 inh 24*, proKLK7 act 0, ADAM10 confirm 5 and ADAM17 counter 1.
`CCOC(=O)[C@@]12CCC3=C1N(CCC3)C(=O)[C@H](CC(=O)N1CCN(C(=O)C3CC3)CC1)C2` gave ADAM17 inh -10, ADAM10 inh -9 and proKLK7 act 1.
CCN(c1ccc(OC)cc1)S(=O)(=O)N1CCCC(C(=O)NC(C)c2ccccc2)C1 (stereo not given) was read as ADAM17 inh -2, FAS-TE inh 8, ADAM10 inh 70*, proKLK7 act 0, ADAM10 confirm 4 and ADAM17 counter 1.
`OCCCn1c(CCNc2nc(-c3ccc(F)cc3)cs2)nc2cc(C(F)(F)F)ccc21` gave ADAM17 inh 7, FAS-TE inh 22, ADAM10 inh 21*, proKLK7 act 0, NR3A LBD binder 1, ADAM10 confirm 5 and ADAM17 counter 1.

Assay outcomes: PubChem BioAssay, several laboratories
